# Screening results deposited in PubChem BioAssay by several laboratories.
# Shn3 3UTR inh – inhibitors of Schnurri-3 3'UTR reporter in osteoblasts; Clone20 osteoblast Shn3 3'UTR firefly luciferase, 24 h; inhibition, % at 12.5 µM; hit rate 0.52% among 360,000; AID 588674;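 active = mean inhibition of at least 75% with every replicate also reaching 75%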;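 also: 0% = median of neutral control wells and 100% = pilot-screen positive control compound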
# Peg3 prom inh – inhibitors of Peg3 promoter. hit rate 1.7% among 360,000. inhibition, % at 20 µM. HeLa PEG-Prom luciferase reporter, luminescence, overnight;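 active = inhibition of at least 50% at 20 µM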
# KKLEB tox – counter-screen for CF NF-kB inhibitors: cytotoxicity. KKLEB CF airway cells viability, ATPlite luminescence, overnight; stronger effect = lower value; cells stimulated with P. aeruginosa culture filtrate. activity change (cytotoxicity), % at 5 µM. hit rate 0.36% among 360,000. AID 602141;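 active = corrected activity change at or below -50% at 5 µM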
# CF NFkB inh – blocks PAF-induced NF-kB reporter in cystic fibrosis cells. KKLEB NF-kB-GFP reporter, GFP fluorescence overnight. inhibition, % at 5 µM. hit rate 0.86% among 360,000. AID 588850;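 active = at least 50% inhibition at 5 µM, scaled per plate between neutral and stimulator controls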;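 also: PAF is a Pseudomonas aeruginosa culture filtrate used as stimulus; plate controls were PAF-stimulated DMSO wells for no effect and unstimulated DMSO wells for full effect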
# HIF-2a inh – HIF-2a inhibition | 786-0 RCC cells HIF-2a reporter, luciferase luminescence, overnight | inhibition, % at 18.8 µM | hit rate 0.72% among 360,000 | AID 624352;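 active = inhibition of the luminescence signal of 40% or more relative to plate controls, in a single-dose primary screen at 18.75 µM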
# MITF TRPM1 inh – inhibitors of MITF-driven TRPM1 promoter in melanoma cells | SK-MEL-5 TRPM1 promoter luciferase, 24 h | inhibition, % at 12.5 µM | hit rate 0.83% among 330,000;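 active = mean inhibition across replicates of 60% or more, whatever share of single replicates reaches that level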
# Mdm2-MdmX confirm – Mdm2/MdmX (human) interaction inhibition, confirmed; SaOS-2 split-luciferase Mdm2/MdmX complementation, luminescence; shares compounds with HIF-2a inh; inhibition, % at 8 µM; hit rate 99% among 740;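 active = mean inhibition of the luminescence signal across two replicates at or above 26 percent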
# HIF-2a inh conf – confirmation of HIF-2a inhibitors. inhibition, % at 18.8 µM. 786-0 RCC cells, HIF-2a luciferase reporter luminescence, overnight. hit rate 56% among 1,800. shares compounds with HIF-2a inh;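 active = mean inhibition across four replicates of at least 40 percent at the single tested concentration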
# HIF-1a cs – HIF-1a inhibition counter-screen for HIF-2a hits | shares compounds with HIF-2a inh | MiaPaCa-2 HIF-1a luciferase reporter, desferoxamine, overnight | inhibition, % at 18.8 µM | hit rate 72% among 1,800 | AID 651589;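 active = mean inhibition of the reporter signal across four replicates at the single tested dose of 50% or more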
# Starred values were filed as active, the others as inactive; nt = no result given. The list is not random: actives were taken first. Their share in the collection is about 2.8%.
SMILES,Shn3 3UTR inh,Peg3 prom inh,KKLEB tox,CF NFkB inh,HIF-2a inh,MITF TRPM1 inh,HIF-2a inh conf,HIF-1a cs,others
CC(=O)OCC1OC(n2cc(F)c(=O)[nH]c2=O)C(OC(C)=O)C1OC(C)=O (stereo not drawn),29,-13,6,-1,5,-9,nt,nt,
COc1ccc(CNC(=O)COC(=O)CCCOc2ccc(Cl)cc2Cl)cc1OC,5,-2,5,6,31,3,nt,nt,
Cc1ccc(C)c(OCc2ccc(C(=O)NN)o2)c1,8,-2,0,-18,40*,-8,29,-4,
O=c1cccccc1NCc1ccccc1,-39,-11,6,1,-59,-23,nt,nt,
O=c1[nH]c(C2CCN(S(=O)(=O)c3ccc(F)cc3)CC2)nc2c1nnn2Cc1ccc2c(c1)OCCO2,5,25,11,35,8,12,nt,nt,
O=C(CCl)N(c1ccccc1)c1c[nH]c2ccccc12,94*,86*,-54*,64*,73*,86*,53*,104*,Mdm2-MdmX confirm=103*
CC(=O)OC1CC2C(C)(C)C(=O)C=CC2(C)C2CCC3(C)C(c4ccoc4)OC(=O)C4OC43C12C (stereo not drawn),-10,45,0,33,45*,nt,42*,59*,
Cc1c(/C(O)=C2/C(=O)C(=O)N(CCN3CCOCC3)C2c2ccccn2)cnn1-c1ccccc1 (stereo not drawn),40,33,-3,-1,73*,47,40*,59*,
CCOC(=O)c1ccc(NC(=O)Cn2ncc(Cl)c(Cl)c2=O)cc1,98*,104*,-95*,89*,89*,103*,98*,105*,Mdm2-MdmX confirm=103*
CN(C)CCN(C(=O)CCS(=O)(=O)c1ccccc1)c1nc2c(F)cccc2s1,-11,-21,9,16,5,-12,nt,nt,
CCCC(=O)NC(c1ccccc1OC)c1ccc2cccnc2c1O (stereo not drawn),88*,58*,0,6,25,81*,nt,nt,Mdm2-MdmX confirm=87*
Nc1ccccc1C=C1Cc2ccccc2C1=O,-58,-244,-7,-59,-211,-9,nt,nt,
Cc1ccc(OCC(=O)c2cc(C)n(Cc3cccs3)c2C)c([N+](=O)[O-])n1,58,43,0,5,58*,2,72*,95*,
O=C(COc1ccccc1Cl)Nc1ccc(S(=O)(=O)N2CCOCC2)cc1,13,6,-7,-3,1,-17,nt,nt,
C#CC(=O)N(c1ccc(OC)cc1OC)C(C(=O)NC1CCCC1)c1cccs1 (stereo not drawn),83,101*,-93*,94*,96*,101*,99*,106*,Mdm2-MdmX confirm=102*
Cc1cccc(-c2nc(CS(=O)CC(=O)N3CC(C)CC(C)C3)c(C)o2)c1 (stereo not drawn),2,20,7,0,10,-9,nt,nt,
CC(=O)Nc1ccc(NC(=O)c2ccc(-c3ccnn3C)c3ccoc23)cc1,19,-80,-3,5,61*,nt,86*,34,
O=S1(=O)Nc2c(ccc3cccnc23)-c2ccccc21,88*,111*,12,52*,18,77*,nt,nt,Mdm2-MdmX confirm=103*
Cc1onc(-c2ccccc2)c1C(=O)Nc1ncc([N+](=O)[O-])s1,4,34,-23,47,-22,3,nt,nt,
Cc1c(CCC(=O)N[C@@H](CC(C)C)C(=O)O)c(=O)oc2cc3oc4c(c3cc12)CCCC4,25,-59,4,-18,65*,nt,75*,38,
CCOc1ccc(CCN2C(=O)C(=O)N([C@@H](Cc3ccccc3)CN3CCC[C@H]3CN3C(=O)C(=O)NC[C@@H]3Cc3ccccc3)C[C@@H]2CC(C)C)cc1,nt,nt,nt,nt,48*,nt,5,103*,
Cc1ccc(-c2csc(=Nc3cccnc3)n2CCCN2CCCC2=O)cc1C,6,4,-2,-2,10,21,nt,nt,
CN(C)/C=N/c1cnc(C(=O)c2ccc(Cl)cc2)n1C,-68,-278,-3,10,-198,-78,nt,nt,
COc1ccc2[nH]cc(CCNC(=O)COc3cc(C)cc4oc(=O)cc(C)c34)c2c1,17,6,-3,-8,12,13,nt,nt,
CC(C)n1c(/C=C/[C@H](O)C[C@H](O)CC(=O)O)c(-c2ccc(F)cc2)c2ccccc21,89*,39,-28,31,45*,-31,25,-25,
SMILES,Shn3 3UTR inh,Peg3 prom inh,KKLEB tox,CF NFkB inh,HIF-2a inh,MITF TRPM1 inh,HIF-2a inh conf,HIF-1a cs,others
O=C(Nc1ccc(N2CCOCC2)cc1)c1cnccn1,30,59*,-4,-15,53*,25,71*,22,
CN1/C(=C/C(=O)c2nc(S(C)(=O)=O)ncc2Cl)C(C)(C)c2ccccc21,96*,111*,-47,95*,91*,106*,nt,nt,Mdm2-MdmX confirm=103*
Cc1cc(C(=O)CN2C(=O)NC(C)(c3ccccc3)C2=O)c(C)n1CC1CCCO1 (stereo not drawn),-5,-8,6,16,-3,-2,nt,nt,
CCCc1nc2nc(C)c(NS(=O)(=O)c3ccc(C)c(C)c3)c(=O)n2[nH]1,10,10,8,-70,3,nt,nt,nt,
Cc1ccc(-n2nc3c(N4CCC(C(=O)NCc5ccc(C)o5)CC4)nnc(C)c3c2C)cc1,-33,-2,2,6,7,42,nt,nt,
O=C(CCl)N1N=C(c2cccs2)CC1c1ccco1 (stereo not drawn),-19,41,-18,16,19,35,nt,nt,Mdm2-MdmX confirm=103*
CSc1cccc(-c2nnc(NC(=O)c3cccc(N4C(=O)CCC4=O)c3)o2)c1,0,3,-3,9,6,2,nt,nt,
C=CCOc1ccc(/C=C2/C(=O)ON=C2C)cc1OC,47,47,1,4,27,17,nt,nt,
CCOc1ccc(NC(=O)c2ccc(NS(=O)(=O)c3cccs3)cc2)cc1,-1,-32,6,17,-9,-3,nt,nt,
COc1ccc(/C=c2/sc3n(c2=O)C(c2ccccc2OC)C2=C(N=3)c3ccccc3CC2)cc1O (stereo not drawn),10,41,0,38,41*,34,13,64*,
O=C(O)c1ccccc1NC(=O)C(Cc1ccccc1)N1C(=O)c2ccccc2C1=O (stereo not drawn),-21,10,4,-7,42*,10,3,-10,
Cc1ccc(C2C(C#N)=C(N)N(c3ncn[nH]3)C3=C2C(=O)CC(C)(C)C3)cc1 (stereo not drawn),-11,9,-4,8,44*,2,3,0,
Clc1ccc2ccc3cccnc3c2n1,36,-24,-4,-27,-28,-5,nt,nt,
Cc1ccc(NC(=S)NNc2ncc(C(F)(F)F)cc2Cl)c(C)c1,11,23,-1,17,27,-10,nt,nt,
COc1ccccc1-c1cc(C(F)(F)F)nc(S(=O)(=O)CCCC(=O)N2CCCCC2C)n1 (stereo not drawn),97*,110*,-75*,92*,91*,91*,91*,107*,
